# According to the supplement of paper PMC7366291:
# Structures can show the parent of a compound that is named as a salt.
# Test system: Danio rerio Tg(wt1b:EGFP) embryo, pronephros
# Test: fraction of imaged embryos annotated as normal kidney; higher = less nephrotoxic; extreme values may be limits of the assay
# Settings: 25 µM; exposure: 24-48 hpf
# Summary of the method: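 Dechorionated Tg(wt1b:EGFP) zebrafish embryos were incubated with 25 μM compound in 0.5% DMSO, 5 mM HEPES-buffered E3 and 0.003% PTU from 24 to 48 hpf at 28.5°C. Pronephroi were then imaged by widefield fluorescence, and the fraction of embryos per treatment assigned by hand to the normal-kidney category is given.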
row,SMILES,fraction of imaged embryos annotated as normal kidney
1,Cn1c([N+](=O)[O-])cnc1COC(N)=O [Ronidazole],0.75
2,COc1ccc(Cl)cc1C(=O)NCCc1ccc(S(=O)(=O)NC(=O)NC2CCCCC2)cc1 [Glibenclamide],0.818
3,CC1(C)[C@@H](OC(=O)CCC(=O)O)CC[C@]2(C)[C@H]3C(=O)C=C4[C@@H]5C[C@@](C)(C(=O)O)CC[C@]5(C)CC[C@@]4(C)[C@]3(C)CC[C@@H]12 [Carbenoxolone disodium salt],0.667
4,O=C(O)CCC(=O)c1ccc(-c2ccccc2)cc1 [Fenbufen],0.0909
5,CCN[C@H]1C[C@H](C)S(=O)(=O)c2sc(S(N)(=O)=O)cc21 [Dorzolamide hydrochloride],0.75
6,O=C(O)CCCC[C@@H]1SC[C@@H]2NC(=O)N[C@@H]21 [Biotin],0.917
7,CSc1ccc2c(c1)N(CCC1CCCCN1C)c1ccccc1S2 (configuration not stated) [Thioridazine hydrochloride],0.75
8,COc1ccc(C(=O)NCc2ccc(OCCN(C)C)cc2)cc1OC [Itopride],0.8
9,OC(Cn1cncn1)(Cn1cncn1)c1ccc(F)cc1F [Fluconazole],0.917
10,COc1ccc(CN(CCN(C)C)c2ccccn2)cc1 [Pyrilamine maleate],0.667
11,NCCCCCC(=O)O [Aminocaproic acid],1
12,CC[C@H]1OC(=O)[C@H](C)[C@@H](O[C@H]2C[C@@](C)(OC)[C@@H](O)[C@H](C)O2)[C@H](C)[C@@H](O[C@@H]2O[C@H](C)C[C@H](N(C)C)[C@H]2O)[C@](C)(O)C[C@@H](C)CN(C)[C@H](C)[C@@H](O)[C@]1(C)O [Azithromycin],1
